From PubChem BioAssay (NCATS) come the findings set out here.

A short description of test [1]: A High-Content qHTS Against Drug Library for the Identification of Small Molecules that Inhibit DYT1 Early Onset Primary Dystonia-Associated Cell Pathology (AID 1645839; calls by dose curve; also: potency is read from the fitted curve at half-maximal effect). An outline of the steps:
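Readout: %pathology, the punctate EGFP-TorsinA distribution from imaging, as the primary channel and cell count as the toxicity counterscreen. HEK293 Flp-In cells expressing delE TorsinA were induced with tetracycline and treated with compound for 48 h.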

Test [2] concerns the target Cytochrome P450 3A4 (Homo sapiens) (UniProt P08684). In words: Cytochrome P450 family 3 subfamily A member 4 (CYP3A4) small molecule antagonists: luciferase qHTS assay (AID 1645841). Also: nearly all actives have a fitted effect of over 45% in size. Also: potency is read from the fitted curve at half-maximal effect. The method, boiled down:
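P450-Glo CYP3A4 enzyme with proluciferin substrate was preincubated with DMSO-dissolved compounds for 10 min at room temperature. NADPH regeneration solution started a 1 h reaction. Detection reagent stopped it, and luminescence was read after 20 min.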

Test [3] in a line: Cytotoxicity counterscreen for inhibitors of SARS-CoV-2 cell entry (AID 1645845; calls by dose curve; also: nearly all actives have a fitted effect of over 50% in size). The method, boiled down: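 Expi293F/hACE2 cells seeded overnight; cpd pin-transferred in DMSO, 1 h preincubation, + media, 48 h 37 C 5% CO2; ATPLite 1step luminescence; normalized to cells and no cells.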
Test [4] can be described thus: Primary qHTS to identify inhibitors of SARS-CoV-2 cell entry (AID 1645846; calls by dose curve; also: nearly all actives have a fitted effect of over 45% in size; also: potency is read from the fitted curve at half-maximal effect). As to conditions: activity change, negative = inhibition: at 57.1 µM (top of the series) unless noted. An outline of the steps:
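Entry measured by luciferase signal 48 h after adding SARS-CoV-2-S pseudotyped MLV particles to HEK293-ACE2 cells preincubated 1 h with compounds. Normalisation: bald particles and spike particles.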

Test [5] is described as follows: Primary qHTS for small molecule stabilizers of the endoplasmic reticulum resident proteome: Secreted ER Calcium Modulated Protein (SERCaMP) assay (AID 1508630; active = well fitted curve in the direction sought with a large enough effect; an effect the other way counts as inactive or inconclusive; also: % is scaled to controls: 0 for no effect and ±100 for the full control effect). An outline of the steps: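 GLuc-SERCaMP-expressing SH-SY5Y cells, pretreated 16 h with compound, are challenged with thapsigargin to empty ER calcium stores; after 4 h, coelenterazine is added directly to the medium and luminescence is imaged.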
A general note: qHTS replaces the single test concentration by a dilution series.

Test [6] has as its target Cytochrome P450 2D6 (Homo sapiens) (UniProt P10635). In words: Cytochrome P450 family 2 subfamily D member 6 (CYP2D6) small molecule antagonists: luciferase biochemical (cell-free) qHTS assay (AID 1645840). Also: nearly all actives have a fitted effect of over 55% in size. Also: potency is read from the fitted curve at half-maximal effect. As to activity change, negative = inhibition: % is scaled to controls: 0 for no effect and ±100 for the full control effect. An outline of the steps: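 P450-Glo luminescent screen: recombinant CYP2D6 enzyme–proluciferin substrate mix preincubated with compound 10 min at room temperature, then NADPH regeneration added for 1 h at room temperature. Detection reagent added for 20 min; luciferin light read as relative luminescence units.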

Test [7] has as its target Cytochrome P450 2C9 (Homo sapiens) (UniProt P11712). In words: Cytochrome P450 family 2 subfamily C member 9 (CYP2C9) small molecule antagonists: luciferase biochemical (cell-free) qHTS assay (AID 1645842). Also: nearly all actives have a fitted effect of over 55% in size. Also: potency is read from the fitted curve at half-maximal effect. As to activity change, negative = inhibition: % is scaled to controls: 0 for no effect and ±100 for the full control effect. An outline of the steps: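 Luminescence, after 20 min with luciferin detection reagent, reflected CYP2C9 turnover during a 1 h NADPH-driven reaction at 37C. Enzyme-substrate mix contained 0.4% bovine serum albumin and was preincubated with compound 10 min at room temperature.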

Several values for one entry are separate records, joined by “and”; a condition that tells them apart may be missing. Identical values can stand only once. Results filed as inconclusive are left out. Activity calls are given as the source filed them. Unless noted, calls follow the shape of the dose curve; as a rule, active = well fitted curve in the direction sought with a large enough effect in the repeat runs; inconclusive = weak or mixed curves; inactive = no such curve, though single readings can be large; an effect the other way counts as inactive or inconclusive.

Chain of Cytochrome P450 3A4 (Homo sapiens) (P08684 whole entry, looked up): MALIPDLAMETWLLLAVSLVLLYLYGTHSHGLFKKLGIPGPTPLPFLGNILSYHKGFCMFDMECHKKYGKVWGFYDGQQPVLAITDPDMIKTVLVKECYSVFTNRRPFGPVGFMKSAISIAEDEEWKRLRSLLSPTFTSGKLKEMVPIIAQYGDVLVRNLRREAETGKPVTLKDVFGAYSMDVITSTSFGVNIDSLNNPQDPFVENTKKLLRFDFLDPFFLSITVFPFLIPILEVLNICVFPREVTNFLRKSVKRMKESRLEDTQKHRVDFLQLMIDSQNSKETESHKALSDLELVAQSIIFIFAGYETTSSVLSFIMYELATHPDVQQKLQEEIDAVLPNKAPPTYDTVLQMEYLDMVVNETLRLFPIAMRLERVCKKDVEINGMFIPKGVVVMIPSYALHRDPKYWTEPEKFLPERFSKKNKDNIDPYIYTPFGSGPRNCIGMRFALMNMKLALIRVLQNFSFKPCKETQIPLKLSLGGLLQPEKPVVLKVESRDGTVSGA
Chain of Cytochrome P450 2C9 (Homo sapiens) (P11712 whole entry, looked up): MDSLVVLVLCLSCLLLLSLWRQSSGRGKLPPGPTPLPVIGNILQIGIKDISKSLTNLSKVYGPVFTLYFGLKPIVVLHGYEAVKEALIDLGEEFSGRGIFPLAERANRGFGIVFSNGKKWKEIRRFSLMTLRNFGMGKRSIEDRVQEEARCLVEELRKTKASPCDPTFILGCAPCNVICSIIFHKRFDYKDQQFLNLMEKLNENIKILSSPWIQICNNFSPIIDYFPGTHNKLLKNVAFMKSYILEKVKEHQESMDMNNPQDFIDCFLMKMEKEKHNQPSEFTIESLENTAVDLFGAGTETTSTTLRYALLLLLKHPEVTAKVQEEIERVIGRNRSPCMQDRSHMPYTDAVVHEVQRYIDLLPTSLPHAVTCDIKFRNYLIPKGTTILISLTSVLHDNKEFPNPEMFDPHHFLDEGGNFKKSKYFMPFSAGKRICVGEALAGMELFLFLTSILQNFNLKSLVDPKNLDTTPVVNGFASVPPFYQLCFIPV
Chain of Cytochrome P450 2D6 (Homo sapiens) (P10635 whole entry, looked up): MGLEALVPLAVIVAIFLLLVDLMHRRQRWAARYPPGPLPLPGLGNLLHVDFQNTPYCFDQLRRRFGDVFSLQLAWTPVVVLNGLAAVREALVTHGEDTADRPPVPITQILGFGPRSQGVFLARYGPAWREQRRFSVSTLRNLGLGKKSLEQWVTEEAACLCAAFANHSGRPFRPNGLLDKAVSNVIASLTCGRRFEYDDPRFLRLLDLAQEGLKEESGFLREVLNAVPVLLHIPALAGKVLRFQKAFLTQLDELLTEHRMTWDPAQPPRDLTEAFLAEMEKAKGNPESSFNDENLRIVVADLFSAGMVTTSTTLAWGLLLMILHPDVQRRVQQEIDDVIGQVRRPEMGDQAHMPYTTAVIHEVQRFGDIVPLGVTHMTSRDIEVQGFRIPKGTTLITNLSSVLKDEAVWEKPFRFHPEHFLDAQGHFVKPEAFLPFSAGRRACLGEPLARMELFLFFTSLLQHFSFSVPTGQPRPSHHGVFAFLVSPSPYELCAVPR

With `Nc1c(Cl)c(Cl)c(Cl)c(Cl)c1Cl`, the Potency result in test [1] was “inactive”.

Turning to `Nc1ccc(Cl)cc1N`, in test [2], the Potency is 7.96 µM (active).

Take `c1ccc2c(CN3CCNCC3)cccc2c1`: in test [3], the Potency entry is “inactive”. Moreover, the activity change, negative = inhibition in test [4] was -23.2%.

With `O=C(O)COc1nc(Cl)c(Cl)cc1Cl`, the Potency entry in test [5], in test [1], in test [6] and in test [7] was “inactive” in each case.

Regarding `CC1(C)CC/C(=C/c2ccc(Cl)cc2)C1(O)Cn1cncn1` (stereo not drawn), the Potency result in test [5] and in test [1] was “inactive” throughout. The Potency is 9.41 µM (active) in test [6] and 0.611 µM (active) in test [7].

For `O=C(O)COc1ccccc1`, the Potency entry in test [5], in test [1], in test [6] and in test [7] was “inactive” in each case.

`COC(=O)c1cncn1C(C)c1ccccc1` (stereo not drawn): the Potency entry in test [5], in test [1], in test [3] and in test [4] was “inactive” each time. Also, the Potency in test [6] is 7.76 µM (active); in test [7], 11 µM (active).

As for `CCCN(CCC)c1c([N+](=O)[O-])cc(S(N)(=O)=O)cc1[N+](=O)[O-]`, the Potency entry in test [5] was “inactive”. The Potency in test [1] is 28.2 µM (active); in test [6] it was 29.1 µM (active); in test [2], 8.44 µM (active); in test [7] it was 3.77 µM (active).

`NCCc1c[nH]c2ccc(O)cc12`: the Potency result in test [5] was “inactive”.

As to `CC1=C(C(=O)O)N2C(=O)[C@@H](N)[C@H]2SC1`, the Potency result in test [5], in test [6] and in test [7] was “inactive” throughout. Further, the % pathology change, negative = correction in test [1] was 1.33% [at 19.1 µM] (inactive).

Take `C[C@]12CCC3C(CC[C@H]4C[C@H](O)CC[C@]34C)C1CC[C@@H]2C(=O)CO` (stereo partly drawn): the Potency entry in test [5] was “inactive”.

On to `O=[N+]([O-])c1cc([N+](=O)[O-])c2ccccc2c1`, for which the Potency result in test [5], in test [1], in test [6] and in test [7] was “inactive” throughout.

In the case of `CN[C@@H](C)[C@H](O)c1ccccc1`, the Potency result in test [5], in test [1], in test [6] and in test [7] was “inactive” in each case.

With `C1CCC(NC2CCCCC2)CC1`, the Potency result in test [5], in test [1], in test [7], in test [3] and in test [4] was “inactive” each time. Moreover, the Potency in test [6] is 1.23 µM (active).

As to `CC(=O)[O][Hg][c]1ccccc1`, the Potency entry in test [5] is “inactive”. Moreover, the Potency in test [1] was 2.82 µM (active); in test [6], 0.617 µM (active); in test [2] it was 7.76 µM (active); in test [7] it was 2.45 µM (active); in test [4], 1.58 µM (active).

On to `COC(C)(C)CCCC(C)C/C=C/C(C)=C/C(=O)OC(C)C` (stereo not drawn), for which the Potency entry in test [5], in test [1] and in test [6] was “inactive” in each case.

Take `C[C@@H]1CC[C@H]2[C@@H](C)C(=O)O[C@@H]3O[C@@]4(C)CC[C@H]1[C@]32OO4`: the Potency entry in test [5] was “inactive”.

Regarding `Fc1cc(Br)ccc1CBr`, the Potency result in test [5], in test [1], in test [6] and in test [7] was “inactive” throughout.

For the compound `O=[N+]([O-])/N=C1\NCCN1Cc1ccc(Cl)nc1`, the Potency result in test [5], in test [1], in test [6], in test [7] and in test [3] was “inactive” each time. Besides, the activity change, negative = inhibition in test [4] is -0.0091%.

Consider `CC(C)N[C@@H]1CCn2c(=O)[nH]c3cccc(c32)[C@@H]1O`, for which the Potency entry in test [5] is “inactive”.

As for `CCCCCCCCCCCCCCCC[N+](C)(C)C`, the Potency entry in test [5] and in test [7] was “inactive” in each case. Besides, the Potency is 12.6 µM (active) in test [1]; 871 nM (active) and 849 nM (active) in test [6]; 25.1 µM (active) in test [4].

`NC(CP(=O)(O)O)C(=O)O` (stereo not drawn): the Potency entry in test [5] was “inactive”.

Take `S=C(SSC(=S)N1CCCCC1)N1CCCCC1`: the Potency result in test [5], in test [1] and in test [6] was “inactive” throughout. The Potency in test [4] was 1.12 µM (active).

With `Cc1c(C(=O)c2cccc3ccccc23)c2cccc3c2n1[C@H](CN1CCOCC1)CO3`, the activity change, negative = inhibition in test [5] is -12% [at 3.88 µM] (inactive).

`O=S(=O)(O)C(F)(F)C(F)(F)C(F)(F)C(F)(F)F`: the Potency entry in test [5], in test [1] and in test [6] was “inactive” in each case. Moreover, the Potency in test [7] was 18.9 µM (active).

As to `O=C(O)C(Cl)Cl`, the Potency entry in test [5], in test [1], in test [6] and in test [7] was “inactive” in each case.

Regarding `CC(Cc1ccc(O)cc1)NCC(O)c1cc(O)cc(O)c1` (stereo not drawn), the Potency result in test [5], in test [1], in test [7], in test [3] and in test [4] was “inactive” throughout. Moreover, the Potency in test [6] was 11 µM (active).

`CS(=O)(=O)c1ccc(C(=O)C2C(=O)CCCC2=O)c([N+](=O)[O-])c1`: the Potency entry in test [5], in test [1] and in test [6] was “inactive” in each case. Besides, in test [7], the Potency was 26.4 µM (active).

As to `NCc1cc(=O)[nH]o1`, the Potency result in test [5] is “inactive”.

In the case of `CC(O)CN1CCN(CC(=O)[O-])CCN(CC(=O)[O-])CCN(CC(=O)[O-])CC1.[Gd+3]` (stereo not drawn), the Potency entry in test [5], in test [1], in test [6] and in test [7] was “inactive” throughout.

As for `O=C(O)c1cc(Oc2ccc(C(F)(F)F)cc2Cl)ccc1[N+](=O)[O-]`, the Potency entry in test [5] and in test [1] was “inactive” throughout.

For the compound `O=C(O)[C@@H]1CCN1`, in test [5], the Potency result is “inactive”.

With `CC(C)NCC(O)c1ccc([N+](=O)[O-])cc1` (stereo not drawn), the Potency entry in test [5], in test [1], in test [2] and in test [7] was “inactive” in each case.

Regarding `c1ccc2sc(C3(N4CCCCC4)CCCCC3)cc2c1`, the Potency result in test [5] is “inactive”.

In the case of `C[C@]12N[C@H](Cc3ccccc31)c1ccccc12`, the Potency entry in test [5] was “inactive”.

`Cc1cc(O)ccc1Cl`: the Potency entry in test [5], in test [1], in test [6], in test [7], in test [3] and in test [4] was “inactive” throughout.

For the compound `C1=C2CCCN[C@H]2[C@@H]2C[C@H]1[C@@H]1CCCCN1C2`, the Potency result in test [5] is “inactive”.
